Compounds without any hit were thinned out: in the full panel of roughly 83,000, 20% have a hit.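 How to read the values: 0–100, growth inhibition (40 = 60% inhibited); 0, no net growth; -100 to 0, cell death (-40 = 40% of starting cells died; -100 = all dead).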 Unmarked numbers belong to inactive results. Active and inactive are the calls of the source. The calls were made as follows: active = growth percent below 10; inactive = the rest.

One experiment concerns SW-620 colon. Description: NCI-60 one-dose screen, 48 h (100 = growth as untreated, 0 = no growth, -100 = all killed). Particulars: 10 µM.
As for `COc1cc(-c2nc3cc(Cl)c(Cl)cc3[nH]2)ccc1OCC(=O)NN`, the growth was 80.9%.

Take `CC1(C)Cc2c(cn(Cc3ccccc3)c2-c2ccccc2)-c2oncc21`: the growth was 95.7%.

`CCOc1ccc(-n2cc(-c3ccc(N(C)C)cc3)[n+]3c2CCCCC3)cc1`: the growth is 19.1%.

In the case of `O=C(COCc1c(-c2ccccc2)no[n+]1[O-])Nc1nc(-c2ccc(Cl)cc2)cs1`, the growth was 101%.

With `CCN(Cc1ccccc1)C1CCN(Cc2cc(Br)ccc2O)CC1`, the growth is 63.7%.

As for `COCc1cc2c(cc1Br)OCO2`, the growth is 103%.

In the case of `COc1cc(/C=C/C(=O)c2cc(-c3ccc(C(F)(F)F)cc3)ccc2O)cc(OC)c1OC`, the growth is 54.9%.

In the case of `Cc1cc(C#Cc2ccccc2)ccc1-n1c(/C=C/c2cc(O)ccc2O)nc2ccccc2c1=O`, the growth was 5.7% (active).

As to `COc1cc(-c2nc3ccc(C)cc3[nH]2)ccc1OCC(=O)N=Nc1c(O)[nH]c2ccccc12`, the growth was -62.9% (active).

On to `COc1cc(-c2nc(-c3nnc(-c4cccnc4)o3)c3ccccn23)cc(OC)c1OC`, for which the growth was 92.8%.

As for `COc1cccc(C2(C)Nc3ccccc3-c3nc4ccccc4n32)c1` (centres undefined), the growth was 108%.

Turning to `COc1cc(CSc2nc3ccc(Cl)cc3c(=O)n2Cc2ccccc2)cc(OC)c1OC`, the growth was 28.7%.

`CC(C)c1[nH]nc2c(NCc3ccc(-c4ccccn4)cc3)nc(SCCN(C)C)nc12`: the growth is 9.8% (active).

Regarding `OC(CNC1CCCC1)Cn1c2ccccc2c2ccccc21` (centres undefined), the growth was -25.5% (active).

Consider `O=c1cc(CSc2nnc(-c3ccccc3)n2-c2ccc(F)cc2)c2ccc3ccccc3c2o1`, for which the growth was 104%.

As to `CC[C@@]1(C(N)=O)CC2C=CC1C2` (some centres undefined), the growth is 113%.

As for `CCCCOCC(=O)NC(NP(=O)(N(C)C)N(C)C)C(Cl)(Cl)Cl` (centres undefined), the growth is 108%.

For `COc1ccccc1S(=O)(=O)Nc1ccc2c(c1)CN(C)C(=O)N2`, the growth was 59.4%.

Regarding `O=C1CC(c2cccc(-c3cccnc3)c2)=Nc2ccc(Br)cc2N1`, the growth is 81.8%.

Regarding `N#Cc1c2c([nH]c(=O)c1C(N)=O)CCCCC2`, the growth was 101%.

For `CCOC(=O)C(CCC1=NC(C)(C)CC(C)O1)C(=O)OCC` (centres undefined), the growth was 56.7%.

Regarding `COc1cc(Nc2ccnc(N3CCN(c4ccnc5cc(Cl)ccc45)CC3)n2)cc(OC)c1`, the growth is 11%.

For `CS(=O)(=O)Nc1ccc(OCc2nnc(-c3ccc(Cl)cc3)o2)c(F)c1`, the growth was 108%.

In the case of `COc1cc(C2CC(=O)Nc3c2c(C)nn3-c2nc3ccccc3[nH]2)cc(OC)c1O` (centres undefined), the growth is 45.7%.

With `CCCCCCN=C(N)CCCCCCCCCCC(N)=NCCCCCC`, the growth is 22.4%.

`COc1ccc(-c2ccc(-c3ccc(C(=N)N)c(F)c3)s2)cc1`: the growth was -91% (active).

For `Oc1ccccc1-c1nnc(Cn2c(Cc3cccc4ccccc34)nc3ccccc32)o1`, the growth was 103%.

With `FC(F)(F)c1ccc(-c2nc(-c3nc4cc(Cl)c(Cl)cc4[nH]3)c3ccccn23)cc1`, the growth is 80%.

In the case of `CC(=O)Nc1ccc(Sc2ccc(NC(C)=O)cc2)cc1`, the growth is 104%.

Regarding `CNC(=O)c1cc(Oc2ccc(NC(=O)Nc3ccc(Cl)c(OC(C)C)c3)c(F)c2)ccn1`, the growth is 68.2%.

Take `c1ccc(OCCC[P+](c2ccccc2)(c2ccccc2)c2ccccc2)cc1`: the growth was 18.9%.

Consider `CN(C)c1ccc2c(c1)OC(N)=C(C#N)C2c1ccc2c(c1)CCCN2C` (centres undefined), for which the growth was 35%.

For the molecule `CCOC(=O)Nc1ccc2c(c1)C(=O)N(CCOC)c1ccccc1O2`, the growth was 32%.

Take `COc1cccc2c1O/C(=C\c1ncc([N+](=O)[O-])n1C)C2=O`: the growth is -20% (active).

Regarding `O=C1/C(=C/c2ccc(O)cc2O)N=C2SCCCN12`, the growth was 107%.

For `O=S(=O)(NC1c2ccccc2Oc2ccccc21)c1cc(Cl)ccc1Cl`, the growth is 87.5%.

Take `CCCCN(CCCC)c1ccc(C(=NC(C)CCCN(CC)CC)c2ccc(N(C)C)cc2)cc1` (centres undefined): the growth was -66.7% (active).

For another experiment, the system named is MCF7 breast. The experiment is described as above. Conditions: 10 µM.
Regarding `COc1cc(-c2nc3cc(Cl)c(Cl)cc3[nH]2)ccc1OCC(=O)NN`, the growth is 73.4%.

Take `CC1(C)Cc2c(cn(Cc3ccccc3)c2-c2ccccc2)-c2oncc21`: the growth is 105%.

In the case of `CCOc1ccc(-n2cc(-c3ccc(N(C)C)cc3)[n+]3c2CCCCC3)cc1`, the growth was 5.05% (active).

Take `O=C(COCc1c(-c2ccccc2)no[n+]1[O-])Nc1nc(-c2ccc(Cl)cc2)cs1`: the growth was 96.3%.

As to `CCN(Cc1ccccc1)C1CCN(Cc2cc(Br)ccc2O)CC1`, the growth is 46.5%.

For the molecule `COCc1cc2c(cc1Br)OCO2`, the growth is 96.4%.

For the molecule `COc1cc(/C=C/C(=O)c2cc(-c3ccc(C(F)(F)F)cc3)ccc2O)cc(OC)c1OC`, the growth is 43.8%.

Take `Cc1cc(C#Cc2ccccc2)ccc1-n1c(/C=C/c2cc(O)ccc2O)nc2ccccc2c1=O`: the growth was 2.03% (active).

`COc1cc(-c2nc3ccc(C)cc3[nH]2)ccc1OCC(=O)N=Nc1c(O)[nH]c2ccccc12`: the growth is -73.4% (active).

For `COc1cc(-c2nc(-c3nnc(-c4cccnc4)o3)c3ccccn23)cc(OC)c1OC`, the growth was 107%.

As to `COc1cccc(C2(C)Nc3ccccc3-c3nc4ccccc4n32)c1` (centres undefined), the growth is 103%.

Consider `COc1cc(CSc2nc3ccc(Cl)cc3c(=O)n2Cc2ccccc2)cc(OC)c1OC`, for which the growth was 14.3%.

As for `CC(C)c1[nH]nc2c(NCc3ccc(-c4ccccn4)cc3)nc(SCCN(C)C)nc12`, the growth is 4.04% (active).

Regarding `OC(CNC1CCCC1)Cn1c2ccccc2c2ccccc21` (centres undefined), the growth is -66.2% (active).

For the molecule `O=c1cc(CSc2nnc(-c3ccccc3)n2-c2ccc(F)cc2)c2ccc3ccccc3c2o1`, the growth is 99.5%.

For the molecule `CC[C@@]1(C(N)=O)CC2C=CC1C2` (some centres undefined), the growth is 99.5%.

With `CCCCOCC(=O)NC(NP(=O)(N(C)C)N(C)C)C(Cl)(Cl)Cl` (centres undefined), the growth is 103%.

For `COc1ccccc1S(=O)(=O)Nc1ccc2c(c1)CN(C)C(=O)N2`, the growth is 21.5%.

For `O=C1CC(c2cccc(-c3cccnc3)c2)=Nc2ccc(Br)cc2N1`, the growth is 23.6%.

Consider `N#Cc1c2c([nH]c(=O)c1C(N)=O)CCCCC2`, for which the growth was 103%.

Turning to `CCOC(=O)C(CCC1=NC(C)(C)CC(C)O1)C(=O)OCC` (centres undefined), the growth was 72.8%.

In the case of `COc1cc(Nc2ccnc(N3CCN(c4ccnc5cc(Cl)ccc45)CC3)n2)cc(OC)c1`, the growth is 0.585% (active).

Turning to `CS(=O)(=O)Nc1ccc(OCc2nnc(-c3ccc(Cl)cc3)o2)c(F)c1`, the growth is 81.7%.

For `COc1cc(C2CC(=O)Nc3c2c(C)nn3-c2nc3ccccc3[nH]2)cc(OC)c1O` (centres undefined), the growth is 56.9%.

Consider `CCCCCCN=C(N)CCCCCCCCCCC(N)=NCCCCCC`, for which the growth is 14.9%.

Consider `COc1ccc(-c2ccc(-c3ccc(C(=N)N)c(F)c3)s2)cc1`, for which the growth was -70.6% (active).

On to `Oc1ccccc1-c1nnc(Cn2c(Cc3cccc4ccccc34)nc3ccccc32)o1`, for which the growth was 102%.

On to `FC(F)(F)c1ccc(-c2nc(-c3nc4cc(Cl)c(Cl)cc4[nH]3)c3ccccn23)cc1`, for which the growth was 48%.

For `CC(=O)Nc1ccc(Sc2ccc(NC(C)=O)cc2)cc1`, the growth was 97.7%.

With `CNC(=O)c1cc(Oc2ccc(NC(=O)Nc3ccc(Cl)c(OC(C)C)c3)c(F)c2)ccn1`, the growth is 31%.

For the molecule `c1ccc(OCCC[P+](c2ccccc2)(c2ccccc2)c2ccccc2)cc1`, the growth was 4.3% (active).

For the molecule `CN(C)c1ccc2c(c1)OC(N)=C(C#N)C2c1ccc2c(c1)CCCN2C` (centres undefined), the growth was 18.1%.

As to `CCOC(=O)Nc1ccc2c(c1)C(=O)N(CCOC)c1ccccc1O2`, the growth was 14.4%.

As for `COc1cccc2c1O/C(=C\c1ncc([N+](=O)[O-])n1C)C2=O`, the growth was 3.84% (active).

Regarding `O=C1/C(=C/c2ccc(O)cc2O)N=C2SCCCN12`, the growth is 108%.

For the molecule `O=S(=O)(NC1c2ccccc2Oc2ccccc21)c1cc(Cl)ccc1Cl`, the growth was 91.9%.

On to `CCCCN(CCCC)c1ccc(C(=NC(C)CCCN(CC)CC)c2ccc(N(C)C)cc2)cc1` (centres undefined), for which the growth was -80.9% (active).

(Values after PubChem BioAssay (NCI).)
